Measured values from PubChem BioAssay (NCI).
The panel holds about 83,000 compounds, 20% with a hit somewhere; the sample as a whole holds those more often.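 The test compound was applied at a single concentration to cells in 96-well plates for 48 hours, and percent growth was recorded.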 Calls of active or inactive are those of the source. How the source made its calls: active means growth percent below 10; inactive means the rest.

system: NCI/ADR-RES ovarian; assay: NCI-60 one-dose screen, 48 h (100 = growth as untreated, 0 = no growth, -100 = all killed); settings: 10 µM unless noted

SMILES | growth
COc1ccc(-c2n[nH]nc2-c2cc3ccccc3s2)cc1O | 13.5% (inactive)
Cn1cc(-c2csc(-c3c[nH]c4ccc(F)cc34)n2)c2cccnc21 | 9.55% (active)
COc1cc(/C=N/Nc2ncnc3c2c(C)nn3-c2ccc(F)cc2)ccc1O | 95.7% (inactive)
Nc1ccccc1NC(=O)c1ccc(CN2CCC/C(=C\c3ccccn3)C2=O)cc1 | 28.7% (inactive)
Cc1ccccc1-c1nc(C(Cl)Cl)nc2cc(-c3ccccc3)nn12 | 65.3% (inactive)
N#CC1=C(N)Oc2ccc3ccccc3c2C1c1ccccc1 (stereo not given) | 8.41% (active)
Cc1csc(-c2ccc3c(c2)COC3(CCCN(C)C)c2ccc(F)cc2)c1 (stereo not given) | 78.6% (inactive)
O=C(O)c1cccc2c1Cc1cc([N+](=O)[O-])ccc1-2 | 100% (inactive)
COc1ccc(C2C(C#N)=C(N)Oc3c2sc2c(F)cccc32)cc1 (stereo not given) | 6.69% (active)
CCCCCCCCNc1cccc2c1C(=O)c1ccccc1C2=O | 112% (inactive)
CC1(C)CC[C@]2(CO)CC[C@]3(C)C(=CC[C@@H]4[C@@]5(C)CC[C@H](NCO)C(C)(C)[C@@H]5CC[C@]43C)[C@@H]2C1 | -64.8% (active)
CNC(=O)c1cc(Oc2ccc3nc(NC(=O)Nc4ccc(Cl)cc4)sc3c2)ccn1 | 83.6% (inactive)
O=C(c1ccccc1)C(CN1CCOCC1)c1ccccc1 (stereo not given) | 18.8% (inactive)
NCCn1cc(-c2nc(-c3c[nH]c4ncccc34)cs2)c2ccccc21 | 98.1% (inactive)
CC1(n2nnnc2N2CCCN(c3ncccc3N)CC2)CCC1 | 103% (inactive)
C=CC(=O)N[C@H](Cc1ccc(-c2cc(Cl)cc(Cl)c2)cc1)[C@H](O)[C@@H](O)C(=O)O | 101% (inactive)
N#CC1=C(N)Oc2c(sc3c(F)cccc23)C1c1ccc(Cl)cc1 (stereo not given) | 14.4% (inactive)
COc1ccccc1CNc1nc(N)nc2[nH]c3ccc(O)cc3c12 | 82.6% (inactive)

SMILES | growth
CCC(c1ccc(OC)cc1)C(CC)c1ccc(O)c(CN2CCCCC2)c1 (stereo not given) | 60.9% (inactive)
C/C(=N\Nc1cc(C)c2cc(C)ccc2n1)c1ccccn1 | 1.12% (active)
Cn1cc(-c2csc(-c3c[nH]c4ccccc34)n2)c2cccnc21 | 0.975% (active)
Oc1ccc(Nc2ccccc2)cc1 | 87.8% (inactive)
C(=C\c1c[nH]c2ccccc12)/c1ccc2ccccc2n1 | 72.1% (inactive)
COc1ccc(-c2nc3ccccn3c2-c2nc3ccc(Cl)cc3[nH]2)cc1 | 90.3% (inactive)
CC/C(=N/NC(N)=O)c1ccccc1 | 104% (inactive)
Cc1ccsc1-c1ccc2c(c1)COC2(CCCN(C)C)c1ccc(F)cc1 (stereo not given) | 72.4% (inactive)
Cc1ccc(N(CC(=O)Nc2ccc(S(=O)(=O)N3CCC(N4CCCC4)CC3)cc2)S(=O)(=O)c2ccc(Cl)cc2)cc1 | 70.2% (inactive)
CC1(C)NCCC[C@]2(C)[C@H]3CC[C@@H]4[C@H]5[C@H](C(=O)/C=C/c6ccccn6)CC[C@]5(CO)CC[C@@]4(C)[C@]3(C)CC[C@@H]12 | 76.8% (inactive)
Fc1ccc2nc(-c3cc(-c4ccc5c(c4)OCO5)n[nH]3)[nH]c2c1 | 42.4% (inactive)
O=C(NC(Cc1cn(Cc2ccccc2)cn1)C(=O)O)OCC1c2ccccc2-c2ccccc21 (stereo not given) | 104% (inactive)
Cc1cc(Cl)nc(N(CCCNc2ccnc3cc(Cl)ccc23)Cc2ccco2)n1 | 5.99% (active)
COc1cc(-c2cc3ncccc3c3nc(OCCN(C)C)c4cccnc4c23)cc(OC)c1OC | 5.27% (active)
O=C1CNCCN1 | 106% (inactive)
c1ccc2[nH]c(-c3ccc(Nc4nc(N5CCCCC5)nc(N5CCOCC5)n4)cc3)nc2c1 | 45.6% (inactive)
NC1=NN=C2N(N)C(=O)c3cnn(-c4ccccc4)c3N2c2nc(-c3ccccc3)cc(-c3ccccc3)c21 | 92.1% (inactive)
